Measurements reported in PubChem BioAssay AID1159580 (chemical genetic matrix, 2015).
Screen size: about 5,500 compounds; about 2,000 (36%) were called active. Roughly 18% stayed inconclusive and do not appear here. Rule as the data show it: active = normalized growth mostly below about 0.91 (no sharp cut-off); inconclusive = no clear call, values can overlap the other calls; inactive = mostly above about 0.92. The list shows a part of the results.

Assay: chemical genetic growth profiling, strain panel (AID 1159580);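 also: tested at 20 µM; growth read once vehicle control cultures reached saturation at 30 °C; 1 = growth at the plate median or of vehicle wells; lower values mean less growth of the strain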
Settings: S. cerevisiae deletion strains, growth OD

Measured: normalized growth

CC[C@H]1OC(=O)C[C@@H](O)[C@H](C)[C@@H](O[C@@H]2O[C@H](C)[C@@H](O[C@H]3C[C@@](C)(O)[C@@H](O)[C@H](C)O3)[C@H](N(C)C)[C@H]2O)[C@@H](CC=O)C[C@@H](C)C(=O)/C=C/C(C)=C/[C@@H]1CO[C@@H]1O[C@H](C)[C@@H](O)[C@@H](OC)[C@H]1OC
inactive: locus YAL021C, strain ccr4, stronger effect = lower value 1.01 | locus YAL026C, strain drs2, stronger effect = lower value 0.986 | locus YAL030W, strain snc1, stronger effect = lower value 0.997 | locus YBL061C, strain skt5, stronger effect = lower value 0.986 | locus YBR009C, strain hhf1, stronger effect = lower value 1 | locus YBR023C, strain chs3, stronger effect = lower value 0.988 | locus YBR171W, strain sec66, stronger effect = lower value 0.987 | locus YBR231C, strain swc5, stronger effect = lower value 0.989 | locus YBR279W, strain paf1, stronger effect = lower value 0.994 | locus YCL011C, strain gbp2, stronger effect = lower value 0.995 | locus YCL016C, strain dcc1, stronger effect = lower value 1 | locus YCL061C, strain MRC1, stronger effect = lower value 1.01 | locus YCL069W, strain vba3, stronger effect = lower value 0.992 | locus YCR088W, strain abp1, stronger effect = lower value 1 | locus YDL005C, strain med2, stronger effect = lower value 0.986 | locus YDL040C, strain nat1, stronger effect = lower value 0.99 | locus YDR001C, strain nth1, stronger effect = lower value 0.997 | locus YDR069C, strain doa4, stronger effect = lower value 0.995 | locus YDR137W, strain rgp1, stronger effect = lower value 1.03 | locus YDR159W, strain sac3, stronger effect = lower value 0.971 | locus YDR195W, strain ref2 0.975 | locus YDR297W, strain sur2, stronger effect = lower value 0.995 | locus YDR334W, strain swr1, stronger effect = lower value 0.994 | locus YDR335W, strain msn5, stronger effect = lower value 0.98 | locus YDR392W, strain spt3, stronger effect = lower value 1.02 | locus YEL003W, strain gim4, stronger effect = lower value 0.992 | locus YEL037C, strain rad23, stronger effect = lower value 0.99 | locus YEL061C, strain CIN8 (second series), stronger effect = lower value 0.992 | locus YER015W, strain faa2, stronger effect = lower value 0.99 | locus YER016W, strain bim1, stronger effect = lower value 0.991 | locus YER111C, strain swi4, stronger effect = lower value 0.98 | locus YER155C, strain BEM2 (second series), stronger effect = lower value 0.993 | locus YFR010W, strain ubp6, stronger effect = lower value 0.988 | locus YGL167C, strain pmr1, stronger effect = lower value 0.986 | locus YGL173C, strain kem1, stronger effect = lower value 0.986 | locus YGL227W, strain vid30, stronger effect = lower value 0.988 | locus YGL240W, strain doc1, stronger effect = lower value 0.992 | locus YGL253W, strain hxk2, stronger effect = lower value 0.98 | locus YHR013C, strain ard1, stronger effect = lower value 0.985 | locus YHR027C, strain rpn1, stronger effect = lower value 0.995 | locus YHR030C, strain SLT2, stronger effect = lower value 0.953 | locus YHR079C, strain IRE1, stronger effect = lower value 0.948 | locus YHR142W, strain chs7, stronger effect = lower value 0.965 | locus YJL092W, strain hpr5, stronger effect = lower value 0.986 | locus YJL095W, strain BCK1 (second series), stronger effect = lower value 0.991 | locus YJL095W, strain BCK1, stronger effect = lower value 0.962 | locus YJL115W, strain asf1, stronger effect = lower value 0.983 | locus YJL129C, strain trk1, stronger effect = lower value 0.971 | locus YJL154C, strain vps35, stronger effect = lower value 0.994 | locus YJL164C, strain tpk1, stronger effect = lower value 0.998 | locus YJL166W, strain qcr8, stronger effect = lower value 0.991 | locus YJL187C, strain SWE1, stronger effect = lower value 0.995 | locus YJR066W, strain TOR1, stronger effect = lower value 0.918 | locus YKL160W, strain elf1, stronger effect = lower value 0.993 | locus YKR026C, strain gcn3, stronger effect = lower value 0.991 | locus YKR091W, strain srl3, stronger effect = lower value 0.989 | locus YLL001W, strain dnm1, stronger effect = lower value 0.977 | locus YLL026W, stronger effect = lower value 0.995 | locus YLL041C, strain sdh2, stronger effect = lower value 0.992 | locus YLR027C, strain aat2, stronger effect = lower value 0.998 | locus YLR113W, strain HOG1, stronger effect = lower value 0.954 | locus YLR221C, strain rsa3, stronger effect = lower value 1 | locus YLR258W, strain gsy2, stronger effect = lower value 0.995 | locus YLR262C, strain YPT6 (second series), stronger effect = lower value 0.989 | locus YLR320W, strain mms22, stronger effect = lower value 0.994 | locus YLR342W, strain FKS1, stronger effect = lower value 0.984 | locus YLR357W, strain rsc2, stronger effect = lower value 0.994 | locus YLR370C, strain arc18, stronger effect = lower value 0.986 | locus YLR384C, strain iki3, stronger effect = lower value 0.991 | locus YML120C, strain ndi1, stronger effect = lower value 1 | locus YMR058W, strain fet3, stronger effect = lower value 1 | locus YMR125W, strain sto1, stronger effect = lower value 0.983 | locus YMR129W, stronger effect = lower value 0.997 | locus YMR205C, strain PFK2, stronger effect = lower value 0.986 | locus YMR231W, strain pep5, stronger effect = lower value 0.999 | locus YNL071W, strain lat1, stronger effect = lower value 0.993 | locus YNL183C, strain NPR1, stronger effect = lower value 0.922 | locus YNL209W, strain ssb2, stronger effect = lower value 0.993 | locus YNL248C, strain rpa49, stronger effect = lower value 0.988 | locus YNL322C, strain KRE1 (second series), stronger effect = lower value 0.985 | locus YNR049C, strain mso1, stronger effect = lower value 0.99 | locus YOR001W, strain rrp6, stronger effect = lower value 0.993 | locus YOR070C, strain gyp1, stronger effect = lower value 0.996 | locus YOR080W, strain dia2, stronger effect = lower value 0.977 | locus YOR083W, strain WHI5, stronger effect = lower value 0.997 | locus YOR106W, strain vam3, stronger effect = lower value 0.993 | locus YOR231W, strain MKK1, stronger effect = lower value 0.97 | locus YOR265W, strain rbl2, stronger effect = lower value 0.994 | locus YOR270C, strain vph1, stronger effect = lower value 0.895 | locus YOR290C, strain snf2, stronger effect = lower value 1.01 | locus YPL051W, strain arl3, stronger effect = lower value 1 | locus YPL078C, strain atp4, stronger effect = lower value 0.974 | locus YPL106C, strain sse1, stronger effect = lower value 1 | locus YPL240C, strain hsp82, stronger effect = lower value 1 | locus YPL256C, strain CLN2, stronger effect = lower value 0.955

C[C@H](NC(=O)/C(C#N)=C/c1ccc(O)c(O)c1)c1ccccc1
inactive: locus YAL013W, strain DEP1, stronger effect = lower value 0.985 | locus YAL040C, strain CLN3, stronger effect = lower value 1.04 | locus YCL061C, strain MRC1 (second series), stronger effect = lower value 0.961 | locus YDR150W, strain NUM1, stronger effect = lower value 0.936 | locus YDR363W, strain ESC2, stronger effect = lower value 0.992 | locus YER002W, strain NOP16, stronger effect = lower value 0.985 | locus YGR229C, strain SMI1, stronger effect = lower value 0.93 | locus YJR075W, strain HOC1, stronger effect = lower value 0.961 | locus YMR263W, strain SAP30, stronger effect = lower value 1 | locus YMR307W, strain GAS1, stronger effect = lower value 1.02 | locus YNL153C, strain GIM3, stronger effect = lower value 0.978 | locus YNL175C, strain NOP13, stronger effect = lower value 0.991 | locus YNL197C, strain WHI3, stronger effect = lower value 0.987 | locus YNL224C, strain SQS1, stronger effect = lower value 1 | locus YOR083W, strain WHI5 (second series), stronger effect = lower value 0.968 | locus YPL055C, strain LGE1, stronger effect = lower value 0.924
